Several values for one entry are separate records, joined by “and”; a condition that tells them apart may be missing. Equal values may be shown once. Inconclusive results are not listed. Entries that show only a call come without a potency. Some compounds were tested as several samples or in several runs, with calls that do not always agree. Activity calls are given as the source filed them. Calls follow the shape of the full dose curve.
Potency is read from the fitted curve at half-maximal effect.

This experiment can be described thus: qHTS assay to identify small molecule agonists of the hypoxia (HIF-1) signaling pathway - cell viability counter screen (AID 1224844). Also: nearly all actives have a fitted effect of over 50% in size. To be noted: HRE-bla ME-180 viability, CellTiter-Glo luminescence, 17 h; series mostly up to 76.8 µM. The source says: National Center for Advancing Translational Sciences [NCATS]
NIH Chemical Genomics Center [NCGC]
U.S. Environmental Protection Agency [EPA]
National Institutes of Environmental Health Sciences [NIEHS]
National Toxicology Program [NTP]
U.S. Food and Drug Administration [FDA]
Hypoxia-inducible factor-1 (HIF-1) is the major hypoxia-regulated transcription factor that controls cellular responses to low oxygen concentration. HIF-1 is composed of two subunits: hypoxia responsive HIF-1-alpha and constitutively expressed HIF-1-beta, which is also known as aryl hydrocarbon receptor nuclear translocator. During hypoxic conditions, HIF-1-alpha heterodimerizes with HIF-1-beta and translocates into the nucleus where the HIF-1 complex binds to the hypoxia-response element (HRE) and activates expression of target genes such as VEGF (vascular endothelial growth factor). The HIF-1 pathway is essential to normal growth and development, and is involved in the pathophysiology of cancer, inflammation, and ischemia.
Using a beta-lactamase reporter-gene under control of the hypoxia response element, a cell-based assay [CellSensor(TM) HRE-bla ME-180 from Life Technologies, Carlsbad, CA] was used to measure hypoxia-induced signaling. Tox21 10K library compounds were measured for their ability to induce the reporter gene activity. The cytotoxicity of the Tox21 compound library against HRE-bla ME-180 cell line was tested in parallel by measuring cell viability using CellTiter-Glo assay (Promega, Madison, WI) in the same assay wells.
Tox21 Assay Protocol Summary:
HRE-bla ME-180 cells were dispensed at 2,000 cells per well in 6 uL of assay medium containing 0.5% dialyzed FBS into black wall/clear-bottom 1536-well plates using a Multidrop Combi (Thermo Scientific, Waltham, MA) dispenser. After the assay plates were incubated at 37C and 5% CO2 for 5 hrs, 23 nL of compounds dissolved in DMSO, positive controls or DMSO only was transferred to each well of the assay plate using a Pintool station (Kalypsys, San Diego, CA). The assay plates were incubated at 37C and 5% CO2 for 17 hrs. One uL of LiveBLAzerTM B/G FRET substrate (CCF4-AM) (Life Technologies) was added to each well using a Flying Reagent Dispenser (FRD, Aurora Discovery, San Diego, CA). After 2 hr incubation at room temperature, fluorescence intensity (405 nm excitation, 460 nm and 530 nm emissions) was measured using an Envision plate reader (PerkinElmer, Shelton, CT). For cytotoxicity, 4 ul/well of CellTiter-Glo reagent was added into the assay plates using an FRD. After 30 min incubation at room temperature, the luminescence intensity was measured using a ViewLux plate reader (PerkinElmer).
Consider `NC(=S)Nc1ccccc1`, for which the Potency result was “inactive”.

Consider `N#Cc1cc(Br)c(O)c(Br)c1`, for which the Potency result is “inactive”.

Turning to `NCc1cccnc1`, the Potency entry is “inactive”.

In the case of `S=C1NCCN1`, the Potency entry was “inactive”.

For the compound `c1ccc(N=Nc2ccccc2)cc1`, the Potency entry was “inactive”.

Take `CC(C)(C)c1ccccc1O`: the Potency result is “inactive”.

For the compound `Cc1ccc(OP(=O)(Oc2ccc(C)cc2)Oc2ccc(C)cc2)cc1`, the Potency entry is “inactive”.

Regarding `CCCCCCCCC(=O)NCc1ccc(O)c(OC)c1`, the Potency result is “inactive”.

Regarding `Cc1ccc2c(c1N)C(=O)c1ccccc1C2=O`, the Potency entry is “inactive”.

Consider `Cc1cccc(N)c1N`, for which the Potency result is “inactive”.

As to `CCCCN(CCCC)N=O`, the Potency entry was “inactive”.

As for `CCN(N=O)C(N)=O`, the Potency entry is “inactive”.

With `CCN(CC)C(=O)/C(Cl)=C(\C)OP(=O)(OC)OC`, the Potency result is “inactive”.

Regarding `C=CCc1ccc(OC)cc1`, the Potency result was “inactive”.

Consider `CC(O)CCO` (stereo not given), for which the Potency entry is “inactive”.

On to `C[C@]12CCC(=O)C[C@@H]1CC[C@@H]1[C@@H]2CC[C@]2(C)[C@@H](O)CC[C@@H]12`, for which the Potency result was “inactive”.

As to `C=CC(=O)OCCO`, the Potency result is “inactive”.

On to `CCCCNC(=O)n1c(NC(=O)OC)nc2ccccc21`, for which the Potency entry is “inactive”.

For the compound `CCN(CC)N=O`, the Potency result was “inactive”.

As for `CC(C)=CC1C(C(=O)OCc2coc(Cc3ccccc3)c2)C1(C)C` (stereo not given), the Potency result was “inactive”.

Consider `Nc1c(Cl)cc([N+](=O)[O-])cc1Cl`, for which the Potency result is “inactive”.

In the case of `C=CCc1ccc2c(c1)OCO2`, the Potency entry was “inactive”.

On to `CNC(=O)N(C)c1nnc(C(C)(C)C)s1`, for which the Potency entry is “inactive”.

Turning to `O=P(O)(O)CCCl`, the Potency entry was “inactive”.

In the case of `N[C@@H](Cc1ccc(N(CCCl)CCCl)cc1)C(=O)O`, the Potency is 23.5 µM (active) and 23.9 µM (active).

Consider `OCC(O)CO`, for which the Potency entry is “inactive”.

On to `COP(=O)(OC)OC`, for which the Potency result is “inactive”.

In the case of `CCC(C)c1ccc(O)cc1` (stereo not given), the Potency result is “inactive”.

`CNC(=O)Oc1cccc2c1OC(C)(C)O2`: the Potency result was “inactive”.

Regarding `O=[N+]([O-])c1cccc2ccccc12`, the Potency result was “inactive”.

On to `Cc1ccccc1[N+](=O)[O-]`, for which the Potency result is “inactive”.

For `NNC(N)=S`, the Potency entry was “inactive”.

For `CCCCCCOC(=O)c1ccccc1C(=O)OCCCCCC`, the Potency entry was “inactive”.

As for `CCC(CC)Nc1c([N+](=O)[O-])cc(C)c(C)c1[N+](=O)[O-]`, the Potency entry is “inactive”.

Regarding `CCC(=O)O[C@H]1CC[C@H]2[C@@H]3CCC4=CC(=O)CC[C@]4(C)[C@H]3CC[C@]12C`, the Potency was 54.9 µM (active) and inactive.

For the compound `Oc1cc(Cl)ccc1Oc1ccc(Cl)cc1Cl`, the Potency is 50.1 µM (active) and inactive.

As to `Nn1cnnc1`, the Potency result was “inactive”.

`CCCCC(CC)COC(=O)Cl` (stereo not given): the Potency entry was “inactive”.

For the compound `ClC1C(Cl)C(Cl)C(Cl)C(Cl)C1Cl` (stereo not given), the Potency result is “inactive”.

Regarding `Oc1c(Cl)c(Cl)c(Cl)c(Cl)c1Cl`, the Potency result was “inactive”.

For the origin of these results see PubChem BioAssay (Tox21).
